Test [1] is described as follows: qHTS assay to identify small molecule antagonists of the vitamin D receptor (VDR) signaling pathway - cell viability counter screen (AID 743225). Note: nearly all actives have a fitted effect of over 50% in size. Note: potency is the fitted concentration of half-maximal effect. An outline of the steps: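 HEK293T VDR-bla; cpd + 1a,25-(OH)2D3 3 nM final, 16 h 37C/5% CO2; B/G FRET substrate 2 h RT; then CellTiter-Glo 30 min RT, luminescence.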
The nature of test [2]: qHTS assay to identify small molecule agonists of the NFkB signaling pathway (AID 1159509; active = well fitted curve in the direction sought with a large enough effect in the signal ratio in the repeat runs, not every such curve was filed as active; the % refers to the signal ratio; note: series mostly up to about 61 µM). An outline of the steps:
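Pathway activation was measured in ME-180 cells stably expressing beta-lactamase under NF-kB response element control. Substrate cleavage was read as the 460/530 nm emission shift after 5 hr compound incubation.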

Test [3] in a line: qHTS assay to identify small molecule agonists of the NFkB signaling pathway - cell viability counter screen (AID 1159515; calls by dose curve; note: series mostly up to about 61 µM; nearly all actives have a fitted effect of over 55% in size). An outline of the steps:
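Read by CellTiter-Glo luminescence (30 min, room temperature) in the wells also used for the beta-lactamase FRET read. ME-180 NFkB-bla cells at 2,000 per well were plated overnight, then exposed to compound for 5 hr at 37 C.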

Test [4] is described as follows: qHTS assay to identify small molecule antagonists of the retinoid-related orphan receptor gamma (ROR-gamma) signaling pathway - cell viability counter screen (AID 1159520). Note: nearly all actives have a fitted effect of over 50% in size. An outline of the steps:
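Tet-on ROR gamma CHO cells were given compounds for 2 hr, then doxycycline hyclate at 1 uM final, and incubated 16 hr at 37 C. Viability was measured as ATP content by CellTiter-Glo luminescence.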

Test [5] addresses Nuclear receptor ROR-gamma (Homo sapiens) (UniProt P51449). Put plainly: qHTS assay to identify small molecule antagonists of the retinoid-related orphan receptor gamma (ROR-gamma) signaling pathway (AID 1159521; note: nearly all actives have a fitted effect of over 50% in size; note: potency is the fitted concentration of half-maximal effect). An outline of the steps:
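Cells were plated, rested 4 h at 37 C, exposed to compounds for 2 h, then given 1 uM final doxycycline hyclate to induce RORγ expression. After 16 h, ONE-Glo luminescence from the ROR response element reporter was measured.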

The nature of test [6]: qHTS assay to identify small molecule agonists of the AP-1 signaling pathway - cell viability counter screen (AID 1159525; calls by dose curve; note: nearly all actives have a fitted effect of over 55% in size). An outline of the steps:
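Same-well cytotoxicity counter screen of the Tox21 10K library in ME-180 cells. The readout is ATP-dependent luminescence after 5 h compound treatment. Data are normalised to DMSO and tetra n-octyl ammonium bromide controls.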

A short description of test [7]: qHTS assay to identify small molecule agonists of the AP-1 signaling pathway (AID 1159526; calls by dose curve).
A short description of test [8]: qHTS assay to identify small molecule agonists of the endoplasmic reticulum stress response signaling pathway (AID 1159516; active = well fitted activation curve with a large enough effect in the signal ratio in the repeat runs, not every such curve was filed as active; the % refers to the signal ratio). An outline of the steps: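 Ratiometric FRET readout (405 nm excitation; 460 and 530 nm emission) of a beta-lactamase gene driven by the ER stress response element, after 2 hr substrate loading. HeLa ESRE-bla cells were seeded overnight and treated with compounds for only 5 hr at 37 C.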

Test [9] in a line: qHTS assay to identify small molecule agonists of the endoplasmic reticulum stress response signaling pathway - cell viability counter screen (AID 1159517; calls by dose curve; note: nearly all actives have a fitted effect of over 50% in size; note: potency is the fitted concentration of half-maximal effect). A digest of the protocol:
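In parallel with the ESRE reporter read, cytotoxicity was scored by CellTiter-Glo luminescence (30 min, room temperature) on HeLa ESRE-bla cells dosed for 5 hr.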

Test [10] deals with Retinoic acid receptor RXR-alpha (Homo sapiens) (UniProt P19793). In words: qHTS assay to identify small molecule agonists of the RXR signaling pathway (AID 1159527; calls by dose curve; note: nearly all actives have a fitted effect of over 35% in size). A digest of the protocol:
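Cells plated at 2,000/well, rested 5 hr at 37 C, pin-dosed with DMSO compound solutions, incubated 16 hr, then loaded with B/G FRET substrate for 2 hr at RT before dual-emission fluorescence reading.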

Molecules are shown by their SMILES. “And” between values parts separate entries of the source, which are not always exact repeats. Identical values can stand only once. Results filed as inconclusive are left out. A structure can be active in one record and inactive in another. The source made the active and inactive calls. Unless noted, calls come from the whole dose curve; as a rule, active = well fitted curve in the direction sought with a large enough effect in the repeat runs; inconclusive = weak or mixed curves; inactive = no such curve, though single readings can be large; an effect the other way counts as inactive or inconclusive.

Sequence of Retinoic acid receptor RXR-alpha (Homo sapiens) (P19793 whole entry, looked up): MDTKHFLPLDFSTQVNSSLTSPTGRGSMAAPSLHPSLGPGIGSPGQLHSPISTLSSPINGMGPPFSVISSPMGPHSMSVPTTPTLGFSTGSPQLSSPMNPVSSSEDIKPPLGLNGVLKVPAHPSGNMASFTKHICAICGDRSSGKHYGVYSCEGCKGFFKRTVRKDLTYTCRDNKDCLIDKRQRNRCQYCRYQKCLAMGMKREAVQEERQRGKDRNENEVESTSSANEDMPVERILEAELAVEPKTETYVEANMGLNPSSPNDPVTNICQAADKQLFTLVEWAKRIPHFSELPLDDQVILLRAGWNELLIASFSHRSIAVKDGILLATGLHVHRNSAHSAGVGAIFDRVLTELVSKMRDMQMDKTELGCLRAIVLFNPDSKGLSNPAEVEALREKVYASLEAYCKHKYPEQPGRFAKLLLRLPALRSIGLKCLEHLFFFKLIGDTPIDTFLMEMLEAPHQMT

Take `CCOCN(C(=O)CCl)c1c(C)cccc1CC`: the Potency entry in test [1], in test [3], in test [4] and in test [6] was “inactive” each time. In addition, the compound was called inactive in test [2] and in test [7]. In addition, in [5], the Potency was 45.9 µM (active) and 27.3 µM (active).
`CCCCCCCCOC(=O)c1ccccc1C(=O)OCCCCCCCC`: the Potency entry in test [1], in test [9], in test [4], in test [5], in test [6] and in [10] was “inactive” each time. Further, the call in [2], in test [8] and in [7] was inactive.
As for `OCC(O)CO`, the Potency result in [1], in test [9], in test [4], in [5] and in [6] was “inactive” each time. Further, the result in [2], in test [8] and in test [7] was inactive.
For the compound `Oc1cc(Cl)ccc1Cl`, the Potency entry in [1], in test [9], in test [4], in test [5], in [6] and in [10] was “inactive” in each case. Moreover, the outcome in test [2], in test [8] and in [7] was inactive.
Consider `Nc1ccc(Cl)cc1N`, for which the Potency entry in [1], in test [4], in [5], in test [6] and in test [10] was “inactive” throughout. Moreover, the result in [2], in [8] and in test [7] was inactive.
Turning to `C=CC(=O)OCCO`, the Potency entry in test [1], in [4], in [5], in test [6] and in test [10] was “inactive” in each case. In addition, the call in test [2], in [8] and in [7] was inactive.
Regarding `CCCCN(CCCC)N=O`, the Potency entry in test [1], in test [9], in test [4], in test [5], in [6] and in test [10] was “inactive” throughout. Moreover, the compound was called inactive in test [2], in test [8] and in [7].
`COP(=S)(OC)Oc1ccc([N+](=O)[O-])cc1`: the Potency result in test [1], in test [4], in test [5], in [6] and in [10] was “inactive” each time. In addition, the compound was classed as inactive in test [2], in test [8] and in [7].
Regarding `Nc1ccc(-c2ccc(N)c(N)c2)cc1N`, the Potency entry in [1], in [4] and in test [6] was “inactive” throughout. In test [2], the compound was classed as inactive. Also, the Potency in test [5] is 27.2 µM (active).
Take `CC(C)(OOC(C)(C)c1ccccc1)c1ccccc1`: the Potency entry in [1], in test [9], in test [4], in test [5] and in [6] was “inactive” throughout. Moreover, the compound was classed as inactive in [2], in test [8] and in test [7].
`CCOC(=O)C(C)OC(=O)c1cc(Oc2ccc(C(F)(F)F)cc2Cl)ccc1[N+](=O)[O-]` (configuration not stated): the Potency result in test [1], in test [4], in test [6] and in test [10] was “inactive” throughout. The compound was classed as inactive in [2], in test [8] and in test [7].
For the compound `Brc1ccc(Oc2cc(Br)c(Br)cc2Br)c(Br)c1`, the Potency result in test [1], in test [4], in [5], in test [6] and in [10] was “inactive” each time. Besides, the call in test [2], in [8] and in [7] was inactive.
As to `CCC(CC)Nc1c([N+](=O)[O-])cc(C)c(C)c1[N+](=O)[O-]`, the Potency entry in [1], in test [4], in test [5] and in [6] was “inactive” in each case. Further, the outcome in test [2] was inactive.
As to `O=C1C=CC(=O)C=C1`, the Potency result in test [1], in test [5], in test [6] and in test [10] was “inactive” throughout. In addition, the compound was called inactive in [2] and in test [7].
Consider `Cc1ccc(N)c(N)c1`, for which the Potency entry in test [1], in test [4], in test [5] and in test [6] was “inactive” in each case. The outcome in [2], in test [8] and in test [7] was inactive.
Consider `CN(C)C(=O)Nc1ccc(Cl)cc1`, for which the Potency result in test [1], in test [9], in test [4], in test [5], in [6] and in test [10] was “inactive” throughout. Besides, the compound was classed as inactive in test [2], in test [8] and in test [7].
`Cc1cc(Cl)ccc1OCCCC(=O)O`: the Potency entry in [1], in test [9], in test [4], in test [5] and in [6] was “inactive” in each case. Also, the result in test [2], in test [8] and in test [7] was inactive.
Regarding `Cc1c(COC(=O)[C@@H]2[C@H](/C=C(\Cl)C(F)(F)F)C2(C)C)cccc1-c1ccccc1`, the Potency result in test [1], in test [9], in [4] and in test [6] was “inactive” each time. Moreover, the call in test [2], in [8] and in [7] was inactive. In addition, the Potency in test [5] is 23.8 µM (active) and inactive.
Consider `Cc1ccc(OP(=O)(Oc2ccc(C)cc2)Oc2ccc(C)cc2)cc1`, for which the Potency entry in test [1], in [4] and in test [6] was “inactive” each time. Also, the result in [2], in test [8] and in test [7] was inactive. Further, in test [5], the Potency was 12.2 µM (active).
Take `CC(C)C(=O)OCC(C)(C)C(OC(=O)C(C)C)C(C)C` (configuration not stated): the Potency result in test [1], in test [9], in test [4], in test [5], in test [6] and in test [10] was “inactive” in each case. The compound was classed as inactive in [2], in test [8] and in [7].
`O=Cc1ccco1`: the Potency result in [1], in [9], in test [4], in test [5], in test [6] and in [10] was “inactive” in each case. In addition, the result in [2], in [8] and in [7] was inactive.
In the case of `COP(=S)(OC)Oc1cc(Cl)c(Cl)cc1Cl`, the Potency entry in test [1], in test [4], in test [6] and in test [10] was “inactive” each time. The result in test [2] and in test [8] was inactive.
Regarding `CC(C)Oc1cc(-n2nc(C(C)(C)C)oc2=O)c(Cl)cc1Cl`, the Potency in test [1] was 13.8 µM (active). In addition, the outcome in test [2], in test [8] and in [7] was inactive. Besides, the Potency entry in test [4] and in test [6] was “inactive” throughout.
In the case of `C=CCN(CC=C)C(=O)C(Cl)Cl`, the Potency entry in test [1], in [4], in test [5], in [6] and in test [10] was “inactive” throughout. The result in test [2], in test [8] and in test [7] was inactive.
`O=[N+]([O-])c1ccc(O)c([N+](=O)[O-])c1`: the compound was classed as inactive in test [2], in test [8] and in test [7]. The Potency entry in test [4] and in [6] was “inactive” throughout. Moreover, the Potency in test [5] is 17.3 µM (active) and 17.2 µM (active).
On to `O=c1oc2ccccc2c(O)c1C(CC(O)c1ccc(-c2ccc(Br)cc2)cc1)c1ccccc1` (configuration not stated), for which, in test [2], the call was inactive. Further, the Potency entry in test [4] and in test [6] was “inactive” throughout. The Potency in test [5] is 57.9 µM (active).
As to `CCN(CC)N=O`, the Potency result in [1], in test [4], in [5] and in [6] was “inactive” throughout. The result in test [2], in [8] and in test [7] was inactive.
`NNC(N)=S`: the Potency entry in test [1], in [4], in test [5] and in [6] was “inactive” throughout. Also, the compound was called inactive in [2] and in test [8].
As for `CC(C)(c1cc(Cl)c(O)c(Cl)c1)c1cc(Cl)c(O)c(Cl)c1`, the Potency entry in test [1], in test [4], in test [5], in [6] and in test [10] was “inactive” each time. Besides, the compound was called inactive in test [2] and in [8]. The Potency in test [9] is 43.7 µM (active) and 43.6 µM (active).
Regarding `c1ccc(-c2cccc(-c3ccccc3)c2)cc1`, the Potency entry in [1], in test [9], in test [4], in [5], in [6] and in [10] was “inactive” each time. Moreover, the compound was called inactive in [2], in [8] and in test [7].

(Values after PubChem BioAssay (Tox21).)
